3T3 cytotox = Cytotoxic Profiling in NIH 3T3 Cell Line of Diverse Libraries Using Quantitative High-Throughput Screening; NIH 3T3 viability, CellTiter-Glo ATP luminescence, 48-72 h; Potency, µM (titrated, usually from 96.7 µM), for the others: at the highest dose activity change, negative = cytotoxicity, most hits filed as inhibitors; 94,000 compounds, 4.3% hits; note: nearly all actives have a fitted effect of over 55% in size
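Cytotoxicity was measured by CellTiter-Glo ATP luminescence after 48 or 72 h compound exposure at 37 °C. Mouse NIH 3T3 fibroblasts were seeded at 400 cells/well and dosed by 23 nL pin transfer.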
Luciferase inh = Firefly luciferase inhibition profiling of diverse chemical library using quantitative high-throughput screening; Potency, µM (doses to about 115 µM), hits mostly inhibitors; purified P. pyralis luciferase, luminescence, biochemical; Luciferin 4-monooxygenase (Photinus pyralis), P08659; AID 1347043, 2019; 76,000 compounds, 2.5% hits; note: nearly all actives have a fitted effect of over 65% in size
Target sequence (P08659 whole entry, looked up): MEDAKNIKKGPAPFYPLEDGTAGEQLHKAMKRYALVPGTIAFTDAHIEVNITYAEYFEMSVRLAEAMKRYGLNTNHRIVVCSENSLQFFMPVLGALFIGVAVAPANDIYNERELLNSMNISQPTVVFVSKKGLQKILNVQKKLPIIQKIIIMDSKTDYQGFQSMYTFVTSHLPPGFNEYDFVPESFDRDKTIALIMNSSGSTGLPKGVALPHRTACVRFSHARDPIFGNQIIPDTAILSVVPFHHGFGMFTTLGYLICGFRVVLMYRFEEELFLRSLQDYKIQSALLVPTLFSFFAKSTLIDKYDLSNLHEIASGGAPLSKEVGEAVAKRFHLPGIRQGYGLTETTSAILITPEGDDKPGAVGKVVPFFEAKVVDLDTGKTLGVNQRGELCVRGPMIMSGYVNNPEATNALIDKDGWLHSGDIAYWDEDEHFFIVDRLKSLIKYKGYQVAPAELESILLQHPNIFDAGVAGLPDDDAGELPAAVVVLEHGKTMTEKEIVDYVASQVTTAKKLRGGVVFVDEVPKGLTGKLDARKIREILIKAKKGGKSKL
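Purified P. pyralis luciferase (10nM final) in 50mM Tris acetate pH 7.5, 10mM Mg acetate, 0.01% Tween-20, 0.05% BSA with 10uM D-luciferin and 10uM ATP. Compounds titrated qHTS. Luminescence imaged on CCD.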
HEK cytotox = Cytotoxic Profiling in HEK 293 Cell Line of Diverse Libraries Using Quantitative High-Throughput Screening; HEK 293 viability, ATP luminescence (CellTiter-Glo), 48-72 h; Potency, µM (titrated, usually from 115 µM), for inactives: at the top dose activity change, negative = cytotoxicity, hits mostly inhibitors; 94,000 compounds, 6.6% hits; AID 1345083, 2018; note: nearly all actives have a fitted effect of over 60% in size
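Luminescence from cellular ATP, measured with CellTiter-Glo, indicates HEK 293 viability. Cells plated at 250 cells/well are treated with compound for 48 or 72 hr at 37 degree Celsius before reagent addition.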
hNpr1 antagonist = Natriuretic polypeptide receptor (hNpr1) antagonism - Primary qHTS; Atrial natriuretic peptide receptor 1 (Homo sapiens), P16066; HEK293 hNpr1 GloSensor cGMP, ANP-stimulated luminescence; Potency, µM (highest dose often 46.3 µM), for inactives: top-dose activity change, negative = inhibition, actives largely listed as inhibitors; AID 1347048, 2019; 76,000 compounds, 1.6% hits; calls by dose curve; note: nearly all actives have a fitted effect of over 60% in size
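Compound pre-incubated 30 min at room temperature on GloSensor-loaded HEK293 cells stably carrying hNpr1 and the pGS-40F cGMP biosensor. Stimulation uses hNppA at 0.1 nM final; luminescence is taken at baseline and 20 min post-agonist.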
GPT2 inh = Primary qHTS assay for inhibitors of Glutamate pyruvate transaminase 2 (GPT2). Alanine aminotransferase 2 (Homo sapiens), Q8TD30. Recombinant GPT2, coupled pyruvate oxidase/HRP Amplex Red fluorescence. Potency, µM (series often up to 57.7 µM), for the others: at the highest dose activity change, negative = inhibition, usual class: inhibitors. 100,000 compounds, 0.25% hits; note: nearly all actives have a fitted effect of over 60% in size
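Inhibition is scored from Amplex Red fluorescence generated when pyruvate oxidase and HRP act on pyruvate released by GPT2. Reactions contain 10ng/uL enzyme, 250uM a-KG and 2mM L-alanine and run 30 min at room temperature.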
The depositor's hits bear a star; i = inactive; ? = inconclusive; nt = no result given; [ ] = remark or other dose. Only some compounds are listed: those with a hit (about 10% of all), similar ones and a draw of the others. Unless noted, calls come from the whole dose curve; as a rule, active = well fitted curve in the direction sought with a large enough effect; inconclusive = small, poorly fitted or top-dose-only effect, or another doubt; inactive = no such curve, though single readings can be large; an effect the other way counts as inactive or inconclusive. % is set by controls: 0 for no effect and ±100 for the full control effect; potency is the fitted concentration of half-maximal effect.

SMILES | 3T3 cytotox | Luciferase inh | HEK cytotox | hNpr1 antagonist | GPT2 inh
O=C(NC1CCN(c2nc3ncccc3o2)C1)C1CC1 (centres undefined) | -2%[138 µM] | nt | -2%[172 µM] | nt | -4%[88.5 µM]
c1ccc(-c2ccc3ncc(Nc4ccccn4)n3n2)cc1 | ? | i | ? | -23%[70.6 µM] | -8%[88.5 µM]
O=C(c1cccs1)N1CCC(N2C(=O)[C@H]3CN(Cc4ccccc4)C[C@H]3C2=O)CC1 | -17% | nt | ? | nt | -2%
C[C@H](C(=O)N1CCCC1)[C@@H]1CC[C@@]2(C)Cc3sc(-c4ccsc4)nc3[C@@H](C)[C@@H]2[C@H]1O | -26% | 11µM* | ? | -19% | -4%
CN(Cc1ccccc1)Cc1cc(C[C@H]2CNCC[C@H]2CC(=O)N2CCN(c3ccccn3)CC2)no1 | 1% | i | -14% | 4% | -4%
Cc1nc(S(=O)(=O)N2CCC(Cc3noc(-c4ccccc4)n3)C2)cn1C (centres undefined) | -11% | i | -13% | 1% | -1%
Cc1ccc(-c2nnc3ccc(N(C)c4cccc(C)c4)nn23)nc1 | ? | i | 56µM* | -1%[70.6 µM] | 2%[88.5 µM]
CN(Cc1cnccn1)C(=O)CC(c1ccccc1)c1ccccc1Cl (centres undefined) | -6% | i | ? | 1% | i
CCn1cc(S(=O)(=O)N2CC(c3nc(CCOc4cccc(C)c4)no3)C2)cn1 | ? | nt | ? | nt | -8%
O=C(NCc1ccccc1Cl)C1CCCN1Cc1ccc(-c2cncnc2)cc1 (centres undefined) | ? | nt | ? | nt | -4%
O=C(C1CCN(Cc2ccccc2-c2ccccc2F)CC1)N1CCC(Cc2ccccc2)CC1 | 35µM* | nt | 35µM* | nt | nt
CSc1ccc(NC(=O)c2ccc3c(c2)N(C)C2CCCCN2C3=O)cc1 (centres undefined) | ? | 45µM* | ? | -1% | i
CCCn1ccnc1CN1CCCC12CCN(c1ccc(C(F)(F)F)cn1)CC2 | ? | i | 35µM* | -1% | ?
Cc1nnc2ccc(N3CCC(NC(=O)NC4CCCC4)C3)nn12 (centres undefined) | -4%[138 µM] | nt | -10%[172 µM] | nt | nt
COC(=O)N(C)Cc1cccc(N2CCN([S+](=O)([O-])c3c(Cl)cccc3Cl)CC2)c1F | ? | nt | 14µM* | nt | nt
Cc1ccc(C(=O)N2CCCC2c2nc(CCOCC3CC3)no2)cn1 (centres undefined) | 3% | i | i | 3% | i
Cc1ccc(-c2cc(N3CCCN(C(=O)COc4ccc(F)cc4)CC3)n[nH]2)cc1C | ? | i | ? | -18% | ?
CCOc1ccc(C(=O)NC2CCN(c3cnn(CCOC)c(=O)c3)CC2)cc1 | -21% | i | -23% | -14% | i
CC1=NS(=O)(=O)N(Cc2ccccc2)C=C1C(=O)OCc1noc(C2CCCC2)n1 | ? | i | ? | -25% | -7%
O=C(NCC1CN(CC2CC2)CC12CN(c1ccccc1)C2)Nc1ccccc1 (centres undefined) | 100µM* | i | ? | -1%[70.6 µM] | -9%[88.5 µM]
CCOC(=O)C1CCCN(C(=O)c2cn3cc(-c4ccc(OC)cc4)sc3n2)C1 (centres undefined) | ? | nt | ? | nt | i
CC(C)(C)c1ccc(C(=O)Nc2nc3c(s2)C[C@@H]2[C@](C)(CO)[C@H](O)CC[C@@]2(C)[C@@H]3CC(=O)NC2CC2)cc1 | 45µM* | 45µM* | 45µM* | 3% | -2%
Cn1cc(C(=O)N2CCOc3c(O)cc(-c4csc5ccccc45)cc3C2)cn1 | ? | i | 25µM* | -17% | i[11.5 µM]
CNc1cc(C2CC(NC(=O)COc3ccc(Cl)cc3C)C2)nc(N)n1 (centres undefined) | 40µM* | i | 18µM* | -10% | i
Cc1ccc2c(n1)N(C)[C@H](CO)CCN(Cc1ccc(OC(F)(F)F)cc1)C2 | ? | i | 79µM* | 4%[70.6 µM] | ?
SMILES | 3T3 cytotox | Luciferase inh | HEK cytotox | hNpr1 antagonist | GPT2 inh
Oc1cccc(CN(Cc2ccsc2)Cc2ccco2)c1 | 32µM* | i | 35µM* | 1% | i
COc1ccc(-c2cc(C(=O)NCC(F)(F)F)c3c(C4CCNC4)nn(C)c3n2)cc1 (centres undefined) | ? | nt | 79µM* | nt | i
O=C(Nc1ccc([C@@H](O)[C@H]2COCC(=O)N2Cc2ccccc2)cc1)c1ccc(F)cc1 | ? | i | 100µM* | -9%[70.6 µM] | -9%[88.5 µM]
CN1CCOc2c(C(=O)NCc3cccnc3)cc(-c3ccccc3F)cc21 | ? | i | 100µM* | 3%[70.6 µM] | 4%[88.5 µM]
COc1ccc(-c2cc(N3CCCN(C(=O)c4cc(OC)cc(OC)c4)CC3)n[nH]2)cc1 | -25% | i | ? | -15% | -30%
Cn1cc(CN2C[C@@H](F)[C@@H](OCc3nc4ccccc4n3C)C2)c2ccccc21 | ? | i | ? | ? | 3%[88.5 µM]
CN(Cc1ccc(-c2ccccc2)cc1)Cc1nccs1 | ? | 45µM* | ? | 10µM* | i
CC(=O)Nc1cccc(-c2cnc3n[nH]c(-c4sccc4C)c3n2)c1 | ? | ? | 32µM* | ? | -3%[88.5 µM]
O=C(NCc1cccc(Cl)c1)c1noc(-c2ccc(F)cc2)n1 | 25µM* | i | ? | 3% | i
COc1ccc(CN2CCC3(C2)C(=O)N(C)c2ccccc23)cc1 (centres undefined) | ? | i | ? | 10%[70.6 µM] | 5%[88.5 µM]
c1ccc(-c2ccc3ncc(Nc4ccc(N5CCOCC5)cc4)n3n2)cc1 | ? | i | ? | 2%[70.6 µM] | i
O=C(c1nccc2ccccc12)N1CCC(n2cc(-c3nc(-c4ccccc4)no3)nn2)C1 (centres undefined) | ? | 45µM* | 28µM* | ? | i
COc1ccc(C2Cn3cnc(C(=O)N4CCC(C(=O)NCCC5=CCCCC5)CC4)c3CO2)cc1 (centres undefined) | i | i | 1% | 4% | i
COc1ccc(-n2c(=O)c3c(n2Cc2ccccc2)CN(C(=O)c2ccnn2C)CC3)cc1 | 35µM* | i | -5% | -2% | i
COc1cccc(N2C(=O)NC(=NC3CCCC3)C23CCN(CC2CCCCC2)C3)c1 (centres undefined) | 32µM* | nt | ? | nt | i
COc1cccc(-c2cc3c(=O)n(CCNC(=O)c4ccc5cc[nH]c5c4)ccn3n2)c1 | -1% | i | ? | -18% | ?
Cc1nn(-c2ccccc2)c(C)c1[C@@H]1C=C[C@@H](NC(=O)c2ccc(N(C)C)cc2)C1 | ? | ? | 71µM* | ? | 4%[88.5 µM]
O=C(NC1CC1)c1ccccc1OCC1CCCN(CC2=Cc3ccccc3OC2)C1 (centres undefined) | ? | i | 40µM* | ? | i
CN1CCN(c2ccc(OC(F)(F)F)c(Nc3ncc4c(n3)-c3c(c(C(N)=O)nn3CCO)CC4)c2)CC1 | nt | nt | nt | nt | i
